Among the data in PubChem BioAssay (EPA / NIEHS) are outcome and AC50 values, retold here.

Structures are written as SMILES. Records with an inconclusive call do not appear. Activity calls are given as the source filed them. Rule for the calls: active = hit-call score of the fitted dose curve at least 0.9, where 1 is the maximum; inconclusive = response in the unintended direction; inactive = score below 0.9.

The target in assay [1] is Cytochrome P450 3A4 (Homo sapiens) (UniProt P08684). Briefly: NVS_ADME_hCYP3A4: NovaScreen (NVS) CYP450-related Enzyme Activity (ADME) Assay for human CYP3A4 (AID 2283110). The method, boiled down: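 Compounds were first screened in duplicate at 10 uM against recombinant CYP3A4 produced in insect cells, then actives were run in concentration series. Enzyme activity was measured by fluorescence after 0.33 hour, with acetonitrile as baseline.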

Assay [2] deals with human Ephrin type-A Receptor 1 (EphA1), EPHA1 (gene 2041) (UniProt P21709). The assay is described as follows: NVS_ENZ_hEphA1: NovaScreen (NVS) Enzymatic Assay for human Ephrin type-A Receptor 1 (EphA1) (AID 2283158).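 Note: activity is signal loss versus DMSO meaning EphA1 kinase inhibition.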 The gist of the method: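 Here the EphA1 protein is recombinant and the substrate fluorescent, with electrophoretic separation before fluorescence detection at 1 hour. Signal loss against DMSO defines activity; plate controls included; follow-up concentration series reach 50 uM.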
Sequence of human Ephrin type-A Receptor 1 (EphA1), EPHA1 (gene 2041) (P21709 whole entry, looked up): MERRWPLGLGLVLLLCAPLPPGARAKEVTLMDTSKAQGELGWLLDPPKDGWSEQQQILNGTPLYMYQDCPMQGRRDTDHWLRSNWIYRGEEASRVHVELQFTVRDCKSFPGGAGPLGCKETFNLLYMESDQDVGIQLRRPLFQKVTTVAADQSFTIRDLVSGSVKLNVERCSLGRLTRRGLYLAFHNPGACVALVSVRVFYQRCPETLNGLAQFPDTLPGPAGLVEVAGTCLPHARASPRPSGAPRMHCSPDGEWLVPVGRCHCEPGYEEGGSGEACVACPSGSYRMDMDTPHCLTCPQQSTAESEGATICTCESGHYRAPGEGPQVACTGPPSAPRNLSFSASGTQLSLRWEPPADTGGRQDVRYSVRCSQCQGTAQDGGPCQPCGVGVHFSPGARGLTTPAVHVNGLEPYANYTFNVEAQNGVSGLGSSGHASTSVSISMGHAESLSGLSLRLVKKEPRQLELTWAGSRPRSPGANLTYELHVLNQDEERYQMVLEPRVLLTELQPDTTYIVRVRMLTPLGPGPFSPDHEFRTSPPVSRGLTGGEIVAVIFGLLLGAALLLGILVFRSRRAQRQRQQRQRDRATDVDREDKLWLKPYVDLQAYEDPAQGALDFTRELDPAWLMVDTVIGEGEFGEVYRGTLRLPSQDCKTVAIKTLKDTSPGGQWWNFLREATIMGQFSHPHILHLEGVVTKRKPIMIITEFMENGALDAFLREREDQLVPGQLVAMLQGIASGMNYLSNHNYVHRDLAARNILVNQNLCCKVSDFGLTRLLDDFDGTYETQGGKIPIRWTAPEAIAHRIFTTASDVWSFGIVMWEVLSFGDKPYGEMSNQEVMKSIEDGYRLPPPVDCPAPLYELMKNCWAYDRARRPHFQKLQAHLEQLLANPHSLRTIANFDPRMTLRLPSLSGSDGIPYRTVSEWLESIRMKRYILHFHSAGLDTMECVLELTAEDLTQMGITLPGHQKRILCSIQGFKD

Assay [3] deals with human Phosphoinositide 3-kinase alpha (PI3Ka), PIK3CA (gene 5290) (UniProt P42336). Briefly: NVS_ENZ_hPI3Ka: NovaScreen (NVS) Enzymatic Assay for human Phosphoinositide 3-kinase alpha (PI3Ka) (AID 2283196). The gist of the method:
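Duplicate single-point screen (25 uM), then singleton dose-response (max 50 uM) for compounds meeting the threshold. Cell-free kinase reaction, 1 h; fluorescent mobility-shift readout.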

Assay [4] has as its target human Beta-secretase (BACE), BACE1 (gene 23621) (UniProt P56817). Briefly: NVS_ENZ_hBACE: NovaScreen (NVS) Enzymatic Assay for human Beta-secretase (BACE) (AID 2283140).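 Note: hits are inhibitors that reduce fluorescent substrate signal versus DMSO.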 The method, boiled down:
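Recombinant BACE1 (SF9 extract) incubated with compound and fluorescent substrate, 1 h. Plates carried positive and DMSO negative controls. Initial single dose 25 uM, duplicate; confirmation by concentration series.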

The target of assay [5] is sheep Cyclooxygenase-1 (Cox1), PTGS1 (gene 443551) (UniProt P05979). The assay is described as follows: NVS_ENZ_oCOX1: NovaScreen (NVS) Enzymatic Assay for sheep Cyclooxygenase-1 (Cox1) (AID 2283239).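 Note: actives reduce cyclooxygenase activity so potencies are for inhibitors.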 The gist of the method:
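Tested in duplicate at 25 uM, then in concentration series if active, against seminal vesicle extract from sheep. Enzyme activity was measured colorimetrically at 0.66 hour and normalised to DMSO.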

Assay [6] concerns the target human Phosphodiesterase 10 (PDE10), PDE10A (gene 10846) (UniProt Q9Y233). Briefly: NVS_ENZ_hPDE10: NovaScreen (NVS) Enzymatic Assay for human Phosphodiesterase 10 (PDE10) (AID 2283195). The method, boiled down:
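PDE10A, cell-free; 1 h incubation; fluorescence intensity + electrophoretic mobility shift separating substrate/product; DMSO = baseline; 25 uM duplicate primary, CRC up to 50 uM.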

Assay [7] deals with human Vascular Endothelial Growth Factor Receptor 1 (VEGFR1), FLT1 (gene 2321) (UniProt P17948). The assay is described as follows: NVS_ENZ_hVEGFR1: NovaScreen (NVS) Enzymatic Assay for human Vascular Endothelial Growth Factor Receptor 1 (VEGFR1) (AID 2283226). The method, boiled down: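 Cell-free assay of recombinant human VEGFR1 kinase with substrate, measured 1 h after dosing; fluorescence with electrophoretic mobility-shift separation of substrate and product, referenced to DMSO; primary screen at 25 uM in duplicate, actives then run in concentration series.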

Assay [8] concerns the target human MAP Kinase-Activated Protein Kinase 2 (MAPKAPK2), MAPKAPK2 (gene 9261) (UniProt P49137). Briefly: NVS_ENZ_hMAPKAPK2: NovaScreen (NVS) Enzymatic Assay for human MAP Kinase-Activated Protein Kinase 2 (MAPKAPK2) (AID 2283178). The method, boiled down: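 Cell-free recombinant human MAPKAPK2 activity measured by fluorescence with electrophoretic mobility shift separation of substrate and product, 1 hr after dosing. Loss of signal versus DMSO; primary screen at 25 uM, concentration-response up to 50 uM.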

The target in assay [9] is guinea pig Opioid, Kappa 1 Receptor (OpiateK), OPRK1 (gene 100135587) (UniProt P41144). Briefly: NVS_GPCR_gOpiateK: NovaScreen (NVS) G Protein-Coupled Receptor Assay for guinea pig Opioid, Kappa 1 Receptor (OpiateK) (AID 2283252).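 Note: radioligand displacement from kappa opioid receptor in guinea pig cerebellar membranes; active means reduced radioligand binding relative to DMSO.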 The method, boiled down:
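Signal is scintillation counts of filter-trapped radioligand bound to guinea pig cerebellar membrane receptor, measured 2 hours post-dosing. Activity is loss of binding versus DMSO, first at 25 uM in duplicate, then as concentration series for actives.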

The target of assay [10] is guinea pig Leukotriene D4 Receptor (LTD4), CYSLTR1 (gene 100135514) (UniProt Q2NNR5). The assay is described as follows: NVS_GPCR_gLTD4: NovaScreen (NVS) G Protein-Coupled Receptor Assay for guinea pig Leukotriene D4 Receptor (LTD4) (AID 2283248). The method, boiled down: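 Radioligand displacement on guinea pig lung membranes, 1 h incubation, filtration and scintillation counting; DMSO as negative control. Duplicate 25 uM primary screen, then singleton concentration-response up to 50 uM.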
Sequence of guinea pig Leukotriene D4 Receptor (LTD4), CYSLTR1 (gene 100135514) (Q2NNR5 whole entry, looked up): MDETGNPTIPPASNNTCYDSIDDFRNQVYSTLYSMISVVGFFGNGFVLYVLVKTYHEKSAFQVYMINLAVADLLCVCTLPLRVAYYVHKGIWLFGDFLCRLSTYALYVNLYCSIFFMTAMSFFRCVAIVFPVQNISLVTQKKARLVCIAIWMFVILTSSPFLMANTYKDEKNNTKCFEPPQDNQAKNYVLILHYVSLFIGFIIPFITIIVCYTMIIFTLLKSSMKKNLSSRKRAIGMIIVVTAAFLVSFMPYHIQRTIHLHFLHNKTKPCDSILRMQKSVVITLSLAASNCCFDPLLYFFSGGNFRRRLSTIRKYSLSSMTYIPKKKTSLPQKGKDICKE

Assay [11] addresses human Matrix Metalloproteinase-2 (MMP2), MMP2 (gene 4313) (UniProt P08253). Briefly: NVS_ENZ_hMMP2: NovaScreen (NVS) Enzymatic Assay for human Matrix Metalloproteinase-2 (MMP2) (AID 2283184). The method, boiled down:
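Cell-free recombinant MMP2 activity with a fluorescent substrate, read 1 h after dosing. Primary screen in duplicate at 25 uM; actives then run in concentration series; loss of signal fitted versus DMSO.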

Assay [12] addresses sheep Cyclooxygenase-2 (Cox2), PTGS2 (gene 443460) (UniProt P79208). Briefly: NVS_ENZ_oCOX2: NovaScreen (NVS) Enzymatic Assay for sheep Cyclooxygenase-2 (Cox2) (AID 2283231). The method, boiled down:
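Compounds were first run at 25 uM in duplicate against tissue-extracted ovine COX-2; those passing a preset inhibition threshold went to singleton concentration-response testing with a 50 uM maximum. Read-out: absorbance at 0.66 hour.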

Sequence of human Phosphodiesterase 10 (PDE10), PDE10A (gene 10846) (Q9Y233 whole entry, looked up): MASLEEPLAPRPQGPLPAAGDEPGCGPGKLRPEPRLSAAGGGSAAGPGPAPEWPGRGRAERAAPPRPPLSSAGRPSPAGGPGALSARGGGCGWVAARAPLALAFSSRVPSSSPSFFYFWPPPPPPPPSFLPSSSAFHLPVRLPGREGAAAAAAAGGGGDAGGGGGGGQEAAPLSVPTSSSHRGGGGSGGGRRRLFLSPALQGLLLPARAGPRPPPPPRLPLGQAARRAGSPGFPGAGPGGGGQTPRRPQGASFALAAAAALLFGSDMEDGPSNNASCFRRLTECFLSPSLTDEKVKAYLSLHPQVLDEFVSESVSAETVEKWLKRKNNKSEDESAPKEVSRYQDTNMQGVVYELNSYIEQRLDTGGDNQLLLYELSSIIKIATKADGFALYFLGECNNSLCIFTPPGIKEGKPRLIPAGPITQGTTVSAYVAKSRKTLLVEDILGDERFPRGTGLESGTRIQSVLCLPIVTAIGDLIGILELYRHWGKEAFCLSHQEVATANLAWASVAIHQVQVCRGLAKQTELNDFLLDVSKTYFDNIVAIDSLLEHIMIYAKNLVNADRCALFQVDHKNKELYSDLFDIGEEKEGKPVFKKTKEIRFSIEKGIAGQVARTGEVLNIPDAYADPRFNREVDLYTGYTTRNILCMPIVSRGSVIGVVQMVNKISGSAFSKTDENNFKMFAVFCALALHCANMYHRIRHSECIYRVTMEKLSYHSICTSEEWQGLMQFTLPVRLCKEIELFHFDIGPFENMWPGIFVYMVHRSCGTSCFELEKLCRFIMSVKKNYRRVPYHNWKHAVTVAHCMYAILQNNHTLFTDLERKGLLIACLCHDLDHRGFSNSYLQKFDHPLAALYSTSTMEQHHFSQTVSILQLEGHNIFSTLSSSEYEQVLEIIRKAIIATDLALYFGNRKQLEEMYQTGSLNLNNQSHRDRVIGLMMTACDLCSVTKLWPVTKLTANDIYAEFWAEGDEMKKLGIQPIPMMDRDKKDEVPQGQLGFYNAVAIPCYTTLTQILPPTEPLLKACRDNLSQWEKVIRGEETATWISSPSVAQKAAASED
Sequence of sheep Cyclooxygenase-1 (Cox1), PTGS1 (gene 443551) (P05979 whole entry, looked up): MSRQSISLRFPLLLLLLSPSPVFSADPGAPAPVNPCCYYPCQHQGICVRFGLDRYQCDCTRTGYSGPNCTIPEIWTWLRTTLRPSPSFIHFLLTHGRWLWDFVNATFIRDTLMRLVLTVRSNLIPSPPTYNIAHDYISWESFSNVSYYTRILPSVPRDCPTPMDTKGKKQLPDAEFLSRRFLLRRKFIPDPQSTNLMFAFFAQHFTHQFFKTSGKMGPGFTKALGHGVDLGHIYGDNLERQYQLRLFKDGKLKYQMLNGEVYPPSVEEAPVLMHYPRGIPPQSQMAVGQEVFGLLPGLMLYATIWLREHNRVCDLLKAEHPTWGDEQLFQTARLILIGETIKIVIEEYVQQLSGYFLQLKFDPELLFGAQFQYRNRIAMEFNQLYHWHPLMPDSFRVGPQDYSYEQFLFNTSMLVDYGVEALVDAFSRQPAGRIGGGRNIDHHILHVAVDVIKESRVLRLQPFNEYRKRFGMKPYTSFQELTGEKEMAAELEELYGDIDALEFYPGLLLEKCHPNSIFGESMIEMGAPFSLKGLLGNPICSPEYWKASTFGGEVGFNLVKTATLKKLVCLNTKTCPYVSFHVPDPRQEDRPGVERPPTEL
Sequence of human Phosphoinositide 3-kinase alpha (PI3Ka), PIK3CA (gene 5290) (P42336 whole entry, looked up): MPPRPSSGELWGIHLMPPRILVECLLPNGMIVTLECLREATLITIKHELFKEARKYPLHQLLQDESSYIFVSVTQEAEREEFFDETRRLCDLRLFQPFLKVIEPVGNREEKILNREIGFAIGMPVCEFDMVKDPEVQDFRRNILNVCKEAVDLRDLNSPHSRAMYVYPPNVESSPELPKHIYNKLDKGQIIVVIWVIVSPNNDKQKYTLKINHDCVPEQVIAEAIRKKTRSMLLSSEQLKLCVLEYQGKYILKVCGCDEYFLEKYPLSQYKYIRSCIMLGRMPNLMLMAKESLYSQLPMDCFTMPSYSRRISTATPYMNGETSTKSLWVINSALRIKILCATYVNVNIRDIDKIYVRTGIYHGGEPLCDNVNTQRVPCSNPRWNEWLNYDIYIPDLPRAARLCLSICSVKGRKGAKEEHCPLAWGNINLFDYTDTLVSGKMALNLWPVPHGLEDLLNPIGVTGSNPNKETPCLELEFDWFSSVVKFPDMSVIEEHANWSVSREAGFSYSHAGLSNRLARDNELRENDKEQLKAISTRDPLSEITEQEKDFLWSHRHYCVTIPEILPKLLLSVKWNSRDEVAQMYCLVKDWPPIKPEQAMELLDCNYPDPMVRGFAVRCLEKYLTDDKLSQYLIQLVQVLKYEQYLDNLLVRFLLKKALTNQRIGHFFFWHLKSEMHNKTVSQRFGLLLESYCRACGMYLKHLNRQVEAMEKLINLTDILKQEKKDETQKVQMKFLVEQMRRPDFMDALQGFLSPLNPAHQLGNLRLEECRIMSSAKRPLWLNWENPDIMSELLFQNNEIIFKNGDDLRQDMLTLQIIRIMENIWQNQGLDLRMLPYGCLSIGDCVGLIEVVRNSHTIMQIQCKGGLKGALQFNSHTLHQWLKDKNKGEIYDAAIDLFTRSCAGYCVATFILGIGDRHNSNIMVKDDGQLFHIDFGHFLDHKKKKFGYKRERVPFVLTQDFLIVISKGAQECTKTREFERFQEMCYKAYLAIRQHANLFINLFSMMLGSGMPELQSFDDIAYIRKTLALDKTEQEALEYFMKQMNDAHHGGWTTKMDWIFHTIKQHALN
Sequence of sheep Cyclooxygenase-2 (Cox2), PTGS2 (gene 443460) (P79208 whole entry, looked up): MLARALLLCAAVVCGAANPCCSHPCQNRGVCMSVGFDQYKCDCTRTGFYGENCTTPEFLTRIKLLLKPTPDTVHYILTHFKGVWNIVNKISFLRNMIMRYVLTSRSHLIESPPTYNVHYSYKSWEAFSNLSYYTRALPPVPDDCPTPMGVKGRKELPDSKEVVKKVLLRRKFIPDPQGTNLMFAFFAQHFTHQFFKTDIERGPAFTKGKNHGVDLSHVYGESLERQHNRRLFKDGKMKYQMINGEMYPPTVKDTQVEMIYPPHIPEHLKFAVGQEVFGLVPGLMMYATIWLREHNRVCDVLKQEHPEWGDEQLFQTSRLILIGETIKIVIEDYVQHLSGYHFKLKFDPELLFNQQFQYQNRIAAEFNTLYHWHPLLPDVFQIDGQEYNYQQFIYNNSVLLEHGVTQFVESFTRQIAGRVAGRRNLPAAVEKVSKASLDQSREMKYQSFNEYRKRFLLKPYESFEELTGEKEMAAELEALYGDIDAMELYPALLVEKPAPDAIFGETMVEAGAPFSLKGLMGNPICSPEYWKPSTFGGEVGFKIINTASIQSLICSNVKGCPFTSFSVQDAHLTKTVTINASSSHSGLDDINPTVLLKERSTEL
Sequence of guinea pig Opioid, Kappa 1 Receptor (OpiateK), OPRK1 (gene 100135587) (P41144 whole entry, looked up): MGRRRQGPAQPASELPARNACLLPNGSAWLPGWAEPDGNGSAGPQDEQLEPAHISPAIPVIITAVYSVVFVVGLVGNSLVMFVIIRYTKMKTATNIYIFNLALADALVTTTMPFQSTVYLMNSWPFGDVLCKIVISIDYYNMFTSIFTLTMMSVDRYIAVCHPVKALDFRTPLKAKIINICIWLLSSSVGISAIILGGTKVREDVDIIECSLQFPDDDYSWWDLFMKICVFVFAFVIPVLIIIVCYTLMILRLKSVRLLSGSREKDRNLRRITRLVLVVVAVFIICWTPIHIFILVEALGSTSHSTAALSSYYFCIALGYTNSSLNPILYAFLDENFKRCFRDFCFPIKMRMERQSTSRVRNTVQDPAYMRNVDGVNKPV

In the case of `C=CC(=O)OCC(C)OCC(C)OCC(C)OC(=O)C=C` (stereo not drawn), the outcome in [1], in [2] and in assay [3] was inactive. `C=CCCCCCCCCC=O`: the half-maximal activity concentration (AC50) (usually the midpoint of the concentration-response curve, whichever way the signal moves) in [4] is 13.1 µM (active). The result in assay [5] was inactive. On to `CCOc1ccc(NC(N)=O)cc1`, for which, in assay [2], the compound was called inactive. Take `CC1(C)C(=O)N(CO)C(=O)N1CO`: in assay [6], the half-maximal activity concentration (AC50) was 46.5 µM (active).

Take `Nc1cccc(N)n1`: the outcome in assay [2], in assay [7] and in assay [5] was inactive. Turning to `Nc1ccc(C(=O)O)cc1`, in assay [8], the compound was classed as inactive. Turning to `CCCCOCCOCCOC(C)=O`, the outcome in assay [2], in assay [6] and in [3] was inactive. Turning to `CC1=CC=C(C(C)C)CC1`, the compound was called inactive in assay [9].

For the compound `CCC1(C)C(=O)N(Cl)C(=O)N1Cl` (stereo not drawn), in [6], the AC50 is 20.7 µM (active). Take `CN1CCN(C)CC1`: in [10], the compound was called inactive. Turning to `Nc1nc(N)nc(-c2ccccc2)n1`, the outcome in assay [5] was inactive. In the case of `CCN1CN(CC)CN(CC)C1`, the compound was called inactive in assay [11] and in [12]. Consider `CCOC(=O)C1=NN(c2ccc(Cl)cc2Cl)C(C)(C(=O)OCC)C1` (stereo not drawn), for which the concentration at half-maximal activity (AC50) in assay [9] is 14.3 µM (active). For `Oc1ccc(/C=C/c2cc(O)cc(O)c2)cc1`, the compound was called inactive in assay [3]. For the same compound, the half-maximal activity concentration (AC50) in [5] is 7.5 µM (active).

For the compound `CCCCCCCCCCCC(C)=O`, in assay [5], the AC50 was 31.9 µM (active). In the case of `C=C(C)C1CC=C(C)CC1` (stereo not drawn), the AC50 in assay [12] was 19.3 µM (active). `NNS(=O)(=O)c1ccc(Oc2ccc(S(=O)(=O)NN)cc2)cc1`: the compound was called inactive in assay [5]. On to `Cn1cccc1`, for which the AC50 in assay [6] was 5.59 µM (active). For the compound `CCN(CC)c1cccc(C)c1`, in [6], the compound was called inactive.

With `CC(=O)OC(C)c1ccccc1` (stereo not drawn), the compound was classed as inactive in assay [2], in assay [6], in assay [3] and in assay [5]. Turning to `CC(=O)OC1CCCCC1`, in assay [6], the result was inactive. Still for that read-out and setting: the same measure for `O=C1CCCCCCCCCCCN1`: “inactive”; for `CCCCOCC(C)O` (stereo not drawn): “inactive”. On to `C=C(C)C1CC=C(C)C(OC(C)=O)C1` (stereo not drawn), for which the compound was classed as inactive in assay [6]. For the same compound, the AC50 in assay [3] was 25 µM (active). Turning to `O=C1CCCCCCCCCCC1`, the compound was classed as inactive in assay [6] and in [3]. As for `CCCSSCCC`, the compound was classed as inactive in [6].

`CC=C(C)C=CC=C(C)C`: the compound was called inactive in assay [2] and in assay [6]. The half-maximal activity concentration (AC50) in [3] is 0.976 µM (active). Take `C=CC(=O)O[C@H]1C[C@@H]2CC[C@@]1(C)C2(C)C`: in assay [6], the half-maximal activity concentration (AC50) is 3.57 µM (active). Still for that read-out and setting: the same measure for `[Cl][Sc]([Cl])[Cl]`: 1.67 µM (active). As to `CCCCCC1=CCCC1=O`, the outcome in [2] and in [6] was inactive. Also, the AC50 in assay [5] is 25 µM (active).
